In PubChem BioAssay (EPA / NIEHS):
The source made the active and inactive calls. Rule for the calls: active = hit-call score of the fitted dose curve at least 0.9, where 1 is the maximum; inactive = score below 0.9.

Experiment: ATG_GLI_CIS: Attagene CIS-FACTORIAL HepG2 Assay for human Zinc Finger Protein GLI1 (AID 2282945)
Conditions: HepG2, Attagene cis-factorial reporter mRNA, GLI element; actives raise or lower the signal
Method: ATG_CIS is a cell-based, multiplexed-readout assay that uses HepG2, a human liver cell line, with measurements taken at 24 hours after chemical dosing in a 24-well plate.ATG_GLI_CIS is one of 52 assay component(s) measured or calculated from the ATG_CIS assay. It is designed to make measurements of mRNA induction, a form of inducible reporter, as detected with fluorescence intensity signals by Reverse transcription polymerase chain reaction (RT-PCR) and Capillary electrophoresis technology.Data from the assay component ATG_GLI_CIS was analyzed into 1 assay endpoint. This assay endpoint, ATG_GLI_CIS, was analyzed with bidirectional fitting relative to DMSO as the negative control and baseline of activity. Using a type of inducible reporter, measures of mRNA for gain or loss-of-signal activity can be used to understand the reporter gene at the transcription factor-level as they relate to the gene GLI1. Furthermore, this assay endpoint can be referred to as a primary readout, because this assay has produced multiple assay endpoints where this one serves a reporter gene function. To generalize the intended target to other relatable targets, this assay endpoint is annotated to the dna binding intended target family, where the subfamily is zinc finger.
Human liver HepG2 cells are transiently transfected with multiple reporter transcription units (MRTUs) in 6-well plates using FuGene 6 reagent (Roche; 3 ml FuGene/1 mg DNA). The MRTU constructs are regulated by a cis-regulating element (promoter). […] A major difference between the CIS and TRANS system is that in CIS activities of endogenous TFs are measured, whereas the TRANS assay evaluates changes in activities of exogenous, chimeric NR-Gal4 proteins. […] At the end of 24 hour incubation, total RNA was isolated using TriZol reagent (Invitrogen). The isolated RNA is then reverse-transcribed using oligo(dT) primer and Mo-MLV reverse transcriptase (Invitrogen) with DNAse I (Ambion) treatment for 30 min. The one-tenth of the produced cDNA was amplified by PCR using Taq DNA polymerase (Invitrogen) and two reporter sequence-specific primers. The PCR products were fluorescently labeled by primer extension with 6-arboxyfluorescein (6-FAM) 5'-labeled reporter sequence-specific primer (2 min at 95 C, 20 s at 68 C and 10 min at 72 C) and these products were digested with 5U of HpaI (New England Biolabs) for 2h at 37 C. The fragments were purified using Qiaquick PCR columns (Qiagen), analyzed on an ABI 3130xL genetic analyzer (Applied Biosystems) with peak positions identified by using a set of X-rhodamine (ROX)-labeled MapMarker1000 molecular weight standards (BioVentures). The raw capillary electrophoresis data was processed using Attagraph software (Attagene).

For `CC(C)c1ccc(O)cc1`, which outcome is on record?
The outcome was “inactive”.

Which outcome does the source give for `CC(=O)/C=C/c1ccccc1` here?
Its outcome is “inactive”.

Which outcome does the source give for `C#CC1(O)CCCCC1` here?
The outcome was “inactive”.

For `CC(C)CCCCCCCOC(=O)c1ccccc1C(=O)OCCCCCCCC(C)C`, which outcome is on record?
The outcome was “inactive”.

With `Cc1ccc(C)c2ccccc12` as the compound, how does the outcome read?
The outcome was “inactive”.

With `CC1(C)[C@H](C(=O)O[C@H](C#N)c2cccc(Oc3ccccc3)c2)[C@@H]1C=C(Br)Br` as the compound, how does the outcome read?
Its outcome is “inactive”.

With `CCNCC` as the compound, how does the outcome read?
The outcome was “inactive”.

For `CN(N=O)c1ccccc1`, which outcome is on record?
The outcome was “inactive”.

For `[CH3][Sn]([CH3])([Cl])[Cl]`, which outcome is on record?
Its outcome is “inactive”.

Which AC50 does the source give for `Oc1ccc(C2(c3ccc(O)cc3)c3ccccc3-c3ccccc32)cc1` here?
The AC50 was 19.1 µM (active).

With `Nc1ccc([N+](=O)[O-])cc1N` as the compound, how does the outcome read?
The outcome was “inactive”.

With `Oc1cc(Cl)ccc1Cl` as the compound, how does the outcome read?
Its outcome is “inactive”.

For `O=S(=O)(O)O`, which outcome is on record?
The outcome was “inactive”.

Which outcome does the source give for `[CH3][Sn]([Cl])([Cl])[Cl]` here?
The outcome was “inactive”.

For `O=C(O)COc1ccccc1`, which outcome is on record?
Its outcome is “inactive”.

Which outcome does the source give for `ClCCCCCCCl` here?
Its outcome is “inactive”.

For `C[C@]12CCC(=O)C(O)=C1CC[C@@H]1[C@@H]2CC[C@]2(C)C(=O)CC[C@@H]12`, which outcome is on record?
Its outcome is “inactive”.

With `CN(C)CCC#N` as the compound, how does the outcome read?
The outcome was “inactive”.

With `CCC(Br)(CC)C(=O)NC(N)=O` as the compound, how does the outcome read?
The outcome was “inactive”.

For `CC(C)[C@@H](C(=O)O[C@@H](C#N)c1cccc(Oc2ccccc2)c1)c1ccc(Cl)cc1`, which outcome is on record?
The outcome was “inactive”.

With `O=C=Nc1ccccc1` as the compound, how does the outcome read?
Its outcome is “inactive”.

For `O=c1c2ccccc2c(=O)c2c1cc(Cl)c1[nH]c3c([nH]c12)c(Cl)cc1c(=O)c2ccccc2c(=O)c13`, which outcome is on record?
The outcome was “inactive”.

Which AC50 does the source give for `O=[N+]([O-])O.O=[N+]([O-])O.[Cd]` here?
Its AC50 is 9.58 µM (active).

For `CCOC(=O)C1OC1(C)c1ccccc1` (stereo not given), which outcome is on record?
Its outcome is “inactive”.

For `ClCC(Cl)Cl`, which outcome is on record?
The outcome was “inactive”.

With `CC(C)C(=O)Cl` as the compound, how does the outcome read?
Its outcome is “inactive”.

With `CCCOC(=O)c1ccccc1C(=O)OCCC` as the compound, how does the outcome read?
The outcome was “inactive”.

With `CCOC(=O)COc1ccc(Cl)cc1Cl` as the compound, how does the outcome read?
The outcome was “inactive”.

With `O=c1[nH]c(Cl)c(Cl)cc1Cl` as the compound, how does the outcome read?
The outcome was “inactive”.

With `Cc1ccc(N(SC(F)(Cl)Cl)S(=O)(=O)N(C)C)cc1` as the compound, how does the AC50 read?
Its AC50 is 11.1 µM (active).

Which outcome does the source give for `CCOC(=O)N(C)N=O` here?
The outcome was “inactive”.

With `O=C1C=CC(=O)C=C1` as the compound, how does the outcome read?
The outcome was “inactive”.

With `CCC1CCC(=O)O1` (stereo not given) as the compound, how does the outcome read?
Its outcome is “inactive”.

With `CCN(CC)C(=S)S` as the compound, how does the outcome read?
Its outcome is “inactive”.

With `CC(C)COP(=O)(OCC(C)C)OCC(C)C` as the compound, how does the outcome read?
The outcome was “inactive”.

For `N#CCCCl`, which outcome is on record?
Its outcome is “inactive”.

For `CN(C)C(=O)C(c1ccccc1)c1ccccc1`, which outcome is on record?
The outcome was “inactive”.

Which outcome does the source give for `CC(Cc1ccc(C(C)(C)C)cc1)CN1C[C@@H](C)O[C@@H](C)C1` (stereo not given in full) here?
Its outcome is “inactive”.

Which AC50 does the source give for `CCC(C)c1cc([N+](=O)[O-])cc([N+](=O)[O-])c1OC(=O)C=C(C)C` (stereo not given) here?
Its AC50 is 24.8 µM (active).

For `COc1cc(OC)c(OC)cc1C=O`, which outcome is on record?
Its outcome is “inactive”.
